Bioassay records deposited in PubChem BioAssay by National Center for Advancing Translational Sciences (NCATS).
Compounds with a hit are over-represented: about 6% of the library has one in this group of screens.
D1 agonist: Allosteric Agonists of the Human D1 Dopamine Receptor: qHTS. D(1A) dopamine receptor (Homo sapiens), P21728. AID 504660, 2011. 1% of 360,000 active. activation, % at 2 µM. HEK293 T-REx D1 cells, calcium flux, agonist mode; in the data active means activation above about 30%; further: 0% is about no effect
Target sequence (P21728 whole entry, looked up): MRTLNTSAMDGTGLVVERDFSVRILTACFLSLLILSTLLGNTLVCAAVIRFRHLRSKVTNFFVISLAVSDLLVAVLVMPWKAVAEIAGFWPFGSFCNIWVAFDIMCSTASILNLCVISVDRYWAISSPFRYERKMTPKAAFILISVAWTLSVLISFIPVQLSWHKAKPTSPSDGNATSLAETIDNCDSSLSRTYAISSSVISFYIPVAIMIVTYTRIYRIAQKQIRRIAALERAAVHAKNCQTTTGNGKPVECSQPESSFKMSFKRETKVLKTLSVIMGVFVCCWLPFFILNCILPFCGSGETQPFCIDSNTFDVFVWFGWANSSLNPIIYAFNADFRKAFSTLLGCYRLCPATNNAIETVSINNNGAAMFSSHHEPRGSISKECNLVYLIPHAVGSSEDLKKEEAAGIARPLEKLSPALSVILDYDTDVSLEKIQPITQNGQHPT
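Tetracycline-induced HEK293 TREx D1 cells, force-coupled to calcium signalling, were dye-loaded with a no-wash calcium kit. Compound was pin-added after a 10 s baseline. Fluorescence was read kinetically at 1 cycle/s for 180 s, with calcium rises flagged as agonism.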
D1 potentiator: Potentiators of Human D1 Dopamine Receptor: qHTS; HEK293 TREx D1 cells, calcium flux, dopamine EC20 potentiation; potentiation, % at 10 µM; 0.036% of 360,000 active; D(1A) dopamine receptor (Homo sapiens), P21728; in the data active means potentiation above about 30%; further: 0% is about no effect
DRD3 agonist: qHTS of D3 Dopamine Receptor Agonist: qHTS; D(3) dopamine receptor (Homo sapiens), P35462; D3R DiscoveRx beta-arrestin cells, luminescence, 90 min; max activation, %; 0.58% of 410,000 active; AID 652048, 2013; in the data active means max activation above about 30%; further: 0% is about no effect
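Cells at 1500/well, incubated overnight, then treated with pinned compounds (dopamine as control) for 90 min at 37 degrees C. DiscoveRx reagent added for 30 - 60 minutes at room temperature; luminescence read.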
D1 antagonist: Antagonist of Human D 1 Dopamine Receptor: qHTS; D(1A) dopamine receptor (Homo sapiens), P21728; HEK293 TREx D1 cells, calcium flux, dopamine EC80; stronger effect = lower value; activity change, negative = inhibition, % at 10 µM; 3.2% of 360,000 active; AID 504652, 2011; in the data active means activity change below about -30%; further: on the % scale 0 is the no-effect control and ±100 the full control effect
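After overnight tetracycline induction at 30 C, force-coupled D1 HEK293 cells took up a no-wash calcium dye at room temperature. Compounds were added and monitored 180 s, and the response to EC80 dopamine was then recorded.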
D3 antag: qHTS of D3 Dopamine Receptor Antagonist: qHTS | D3R cells, DiscoveRx beta-arrestin luminescence, antagonist mode; stronger effect = lower value | 2.5% of 360,000 active | AID 652054, 2013 | D(3) dopamine receptor (Homo sapiens), P35462 | max response, negative = inhibition, %; in the data active means max response below about -50%; inconclusive means no clear call, values can overlap the other calls; further: on the % scale 0 is the no-effect control and ±100 the full control effect
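Cells expressing the human receptor were seeded at 1500 cells/well, incubated overnight at 37 degrees C in 5% CO2, then exposed to library compounds with dopamine controls for 90 minutes at 37 degrees C before luminescent detection.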
The depositor's hits bear a star; ! = not active in a repeat.

Results for CCCCN(CCCC)CCNC(=O)Cn1nc(CC)n2c(cc3sccc32)c1=O ?
D1 agonist: 0.8; D1 potentiator: -3.2; DRD3 agonist: -23.7; D1 antagonist: -15.0

How did CC(C)(C)c1ccc(C(=O)NCC(=O)N/N=C/c2ccccc2OCC(=O)O)cc1 do in these assays?
D1 agonist: 0.8; D1 potentiator: -2.6; DRD3 agonist: -2.1; D1 antagonist: -15.5; D3 antag: 10.9

What do the screens show for `COc1ccc(-n2c(SCC(=O)N3CCC(C)CC3)nc3c([nH]c4ccccc43)c2=O)cc1`?
D1 agonist: -0.2; D1 potentiator: -4.4; DRD3 agonist: 2.9; D1 antagonist: -0.4

Results for COc1ccc(C2N(C(=O)CN3CCCC3)CCCN2S(=O)(=O)c2ccccc2)cc1 (stereo not drawn) ?
D1 agonist: 32.2*; D1 potentiator: 3.0; DRD3 agonist: -0.1; D1 antagonist: 7.7; D3 antag: 4.4

What do the screens show for `CNCc1ccccc1Sc1cccc2ccccc12`?
D1 agonist: 59.5*; D1 potentiator: -9.8; DRD3 agonist: -5.5; D1 antagonist: -19.2; D3 antag: 6.1

How did CC(O)(c1ccccc1)c1nc(/C=C/c2ccccc2)cs1 (stereo not drawn) do in these assays?
DRD3 agonist: -16.5; D3 antag: -62.0*

How did CCOC(=O)c1ccc(NC(=O)c2ccc(CN3CCc4ccccc4C3)cc2)cc1 do in these assays?
D1 agonist: 9.9; D1 potentiator: -1.8; DRD3 agonist: -15.6; D1 antagonist: -8.0; D3 antag: inconclusive

What do the screens show for `COc1cccc(NC(=O)c2ccc(CN3CCc4ccccc4C3)cc2)c1`?
D1 agonist: 7.9; D1 potentiator: -1.4; DRD3 agonist: -17.3; D1 antagonist: 5.6; D3 antag: -101.7*

How did CCOC(=O)c1c(C)oc2nc(C)nc(NCc3cccc(OC)c3)c12 do in these assays?
D1 agonist: 0.5; D1 potentiator: 2.0; DRD3 agonist: 14.4; D1 antagonist: 0.0

How did Cc1cc2nc(C3CCN(CC4COc5ccccc5O4)CC3)[nH]c2cc1C (stereo not drawn) do in these assays?
D1 agonist: 5.3; D1 potentiator: -1.2; DRD3 agonist: -1.0; D1 antagonist: -4.3; D3 antag: -50.2*

How did c1ccc(Nc2nc3ccccc3n3nnnc23)cc1 do in these assays?
D1 agonist: 1.1; D1 potentiator: -4.0; DRD3 agonist: -3.5; D1 antagonist: -68.8*; D3 antag: 0.8

Results for CCCCOc1ccc(C(=O)N(Cc2ccc(N(C)C)cc2)Cc2ccco2)cc1 ?
D1 agonist: 0.0; D1 potentiator: -1.2; DRD3 agonist: 4.2; D1 antagonist: -1.7

How did CCc1ccc(C(c2ccccc2)c2c[nH]c3ccc(C)cc23)s1 (stereo not drawn) do in these assays?
D1 agonist: 0.7; D1 potentiator: -0.1; DRD3 agonist: -9.4; D1 antagonist: -5.9

Results for Oc1ccc2nnc3c(Br)cnn3c2c1 ?
D1 agonist: 171.0*; D1 potentiator: -2.3; DRD3 agonist: 3.3; D1 antagonist: 1.3; D3 antag: 64.5

How did Cc1oc(-c2ccc(C(=O)N(C)Cc3ccccc3)cc2)nc1CN1CCc2ccccc21 do in these assays?
D1 agonist: 1.3; D1 potentiator: -2.2; DRD3 agonist: 3.3; D1 antagonist: 6.7

Results for CCCCN(C)S(=O)(=O)c1ccc(C(=O)Nc2nnc(CSC)o2)cc1 ?
D1 agonist: -1.1; D1 potentiator: -1.6; DRD3 agonist: -1.9; D1 antagonist: 5.7; D3 antag: -97.6*

What do the screens show for `C[C@]12CCC(=O)C=C1C=C[C@@H]1[C@@H]2CC[C@@]2(C)[C@H]1CC[C@@]21CCC(=O)O1`?
D1 agonist: 1.9; D1 potentiator: -6.3; DRD3 agonist: 3.7; D1 antagonist: -34.0*; D3 antag: -0.6

Results for CCOc1ccccc1N1CC(c2nc3ccccc3n2CCCCOc2ccccc2)CC1=O (stereo not drawn) ?
D1 agonist: 30.6*; D1 potentiator: 0.8; DRD3 agonist: -2.4; D1 antagonist: -14.8

What do the screens show for `Cc1ccccc1-c1nnn(Cc2cccc(S(=O)(=O)N3CCOCC3)c2)n1`?
D1 agonist: 13.0; D1 potentiator: -7.7; DRD3 agonist: 0.0; D1 antagonist: -33.5*; D3 antag: -2.1

Results for O=C(CC1CCCC1)Nc1cccc(Br)c1 ?
D1 agonist: 3.1; D1 potentiator: -6.8; DRD3 agonist: -3.9; D1 antagonist: -37.7*; D3 antag: 0.5

How did O=C(NCCc1ccc(Cl)cc1Cl)c1cncc(Br)c1 do in these assays?
D1 agonist: 4.4; D1 potentiator: -12.3; DRD3 agonist: 0.7; D1 antagonist: -38.1*; D3 antag: 10.7

What do the screens show for `CCC(Sc1nc2ccncc2[nH]1)C(=O)Nc1cc(C)ccc1C` (stereo not drawn)?
D1 agonist: 4.9; D1 potentiator: -2.5; DRD3 agonist: 9.5; D1 antagonist: 3.1

How did COC1=C(Br)C(=O)c2nc(C)ccc2C1=O do in these assays?
DRD3 agonist: -17.3; D3 antag: -118.5*

What do the screens show for `O=C(C1CCN(S(=O)(=O)c2cccc3cccnc23)CC1)N1CC=C(c2ccccc2)CC1`?
D1 agonist: 0.8; D1 potentiator: -1.5; D1 antagonist: -43.6*

Results for CCOC(=O)N1CCN(C(=O)c2c[nH]c3ccc(S(=O)(=O)N(C)c4ccc(OCC)cc4)cc3c2=O)CC1 ?
D1 agonist: 1.9; D1 potentiator: -19.3; DRD3 agonist: -2.0; D1 antagonist: -89.0*; D3 antag: 15.1

How did CCc1ccc(CN(C(=O)Nc2cccc(Cl)c2)c2ccccn2)cc1 do in these assays?
D1 agonist: 31.3*; D1 potentiator: -0.1; DRD3 agonist: -2.9; D1 antagonist: -18.5

How did CCCn1ccc2c(OCC(=O)Nc3ccc(OC)c(OC)c3)cccc2c1=O do in these assays?
D1 agonist: 9.4; D1 potentiator: -2.8; DRD3 agonist: 12.7

What do the screens show for `FC(F)(F)c1nnc2ccc(N3CCCC3)nn12`?
D1 agonist: 2.1; D1 potentiator: 5.2; DRD3 agonist: -8.7; D1 antagonist: -3.6; D3 antag: -11.1

Results for O=C(Nc1ccccc1C(=O)N/N=C/c1ccncc1)c1ccccc1 ?
D1 agonist: 3.4; D1 potentiator: -11.2; DRD3 agonist: 10.1; D1 antagonist: -31.8*; D3 antag: 13.0

What do the screens show for `Cc1cc(S(=O)(=O)Nc2cc3c(cc2N2CCOCC2)n(C)c(=O)c(=O)n3C)ccc1F`?
D1 agonist: 2.2; D1 potentiator: -3.6; DRD3 agonist: 2.9; D1 antagonist: -3.7
